# Test results reported in the supplement of paper PMC13380429.
# Unmarked numbers belong to inactive results.
# Tested on: Vero E6 infected with SARS-CoV-2
# Assay: inhibition of SARS-CoV-2 cytopathic effect; higher = more antiviral protection, active = above 15
# Settings: 8.33 nM; 48 h
row,SMILES,inhibition of SARS-CoV-2 cytopathic effect
1,COc1cc(OCc2cccc(-c3ccccc3)c2C)cc(OC)c1CN1CCCC[C@H]1C(=O)O [PD1-PDL-inhibitor-1],1.37%
2,N#CCC(=O)c1ccccc1,4.15%
3,CC(C)(C)C(=O)C(Oc1ccc(Cl)cc1)n1ccnc1 (configuration not stated) [climbazole],1.03%
4,CCCC[C@H](NC(=O)[C@@H]1[C@@H]2[C@H](CN1C(=O)[C@@H](NC(=O)NC1(CS(=O)(=O)C(C)(C)C)CCCCC1)C(C)(C)C)C2(C)C)C(=O)C(=O)NC1CC1 [narlaprevir],1.32%
5,CNC1CCCN(c2c(F)cc3c(=O)c(C(=O)O)cn(C4CC4)c3c2OC)C1 (configuration not stated) [balofloxacin],0.66%
6,C[C@]12CCC(=O)C=C1CC[C@@H]1[C@@H]2CC[C@@]2(C)[C@H]1CC[C@]2(O)C(=O)CO [cortodoxone],-0.71%
7,O=C1N=C2SCCN2C(=O)C1Cc1ccc(Cl)cc1 (configuration not stated) [nuclomedone],-3.69%
8,Cc1ccccc1NC(=N)Nc1ccccc1C [ditolylguanidine],1.77%
9,CS(=O)(=O)c1cccc(CNc2nc(Nc3ccc4c(c3)CCC(=O)N4)ncc2C(F)(F)F)c1,-1.29%
10,O=C(Nc1ccc(S(=O)(=O)Nc2nccs2)cc1)C(c1ccccc1)c1ccccc1,3.67%
11,OC[C@H]1O[C@@H](Oc2ccc(O)cc2)[C@H](O)[C@@H](O)[C@@H]1O [arbutin],0.67%
12,CN[C@H](CC(C)C)C(=O)N[C@H]1C(=O)N[C@@H](CC(N)=O)C(=O)N[C@H]2C(=O)N[C@H]3C(=O)N[C@H](C(=O)N[C@H](C(=O)O)c4cc(O)cc(O)c4-c4cc3ccc4O)[C@H](O)c3ccc(c(Cl)c3)Oc3cc2cc(c3O[C@@H]2O[C@H](CO)[C@@H](O)[C@H](O)[C@H]2O[C@H]2C[C@](C)(N)[C@H](O)[C@H](C)O2)Oc2ccc(cc2Cl)[C@H]1O,1.31%
13,CN1CCC(c2c[nH]c3ccc(O)cc23)CC1,2.91%
14,O=C(NCc1ccccc1)OCCO [buramate],-3.15%
15,CCCN(C/C=C/I)[C@H]1CCc2ccc(O)cc2C1 [7-hydroxy-PIPAT],0.14%
16,CN1CC[C@H](c2c(O)cc(O)c3c(=O)cc(-c4ccccc4Cl)oc23)[C@H](O)C1 [alvocidib],1.53%

row,SMILES,inhibition of SARS-CoV-2 cytopathic effect
1,COc1ccc(-c2nc(-c3ccc(-c4cccc(Cl)c4)o3)[nH]c2-c2ccc(OC)cc2)cc1 [neurodazine],-0.31%
2,Cc1ccc(C(C)C)c(O)c1 [thymol],-2.55%
3,CCCC(=O)Nc1cccc(NC(=O)c2ccccc2Br)c1,1.45%
4,O/N=C/c1cc[n+](COC[n+]2ccc(/C=N/O)cc2)cc1 [obidoxime],-0.64%
5,O=C(Nc1cccc2c(=O)cc(-c3nnn[nH]3)oc12)c1ccc(OCCCCc2ccccc2)cc1 [pranlukast],2.87%
6,c1cnc(NCc2ccc(CNc3ncccn3)cc2)nc1,-1.7%
7,COc1ccc(-c2nc(C(=O)N3CCN(C)CC3)sc2-c2ccc(OC)cc2)cc1,-0.77%
8,N#Cc1ccnc(N2C(=O)CC[C@H]2C(=O)N(c2cncc(F)c2)[C@H](C(=O)NC2CC(F)(F)C2)c2ccccc2Cl)c1 [ivosidenib],3.62%
9,COc1cc2nccc(Oc3ccc(NC(=O)Nc4ccc(F)cc4F)c(F)c3)c2cc1OC,1.76%
10,O=C1c2ccccc2-c2n[nH]c3cccc1c23 [pyrazolanthrone],0.82%
11,COc1ccc(Br)cc1S(=O)(=O)NC(=O)/C=C/c1ccccc1Cc1ccc2ccccc2c1,1.19%
12,O=C(NCc1ccc2c(c1)OCO2)c1c(Cl)cccc1Cl [alda-1],0.82%
13,CC(C)n1cnc2c(C(=O)N[C@H]3CN4CCC3CC4)cc(Cl)cc21,-1.37%
14,Nc1cc(C(F)(F)F)c(-c2nc(N3CCOCC3)nc(N3CCOCC3)n2)cn1,5.6%
15,Cc1ccc(NC(=O)C2(c3ccc4c(c3)OC(F)(F)O4)CC2)nc1-c1cccc(C(=O)O)c1 [lumacaftor],0.38%
16,OCCCNc1ccccc1 [3-anilinopropan-1-ol],2.09%
